Experiment [1] can be described thus: AP1 Signaling Pathway (AID 357).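 Also: ME-180 reporter cells stimulated with EGF at its EC50 level; % is scaled to controls: 0 for no effect and ±100 for the full control effect.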 The method in brief: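 AP-1-bla ME-180 cells, Opti-MEM + 0.5% dialyzed FBS, plated overnight 37 °C. Cpd titration + EC50 EGF, 5 h 37 °C. CCF4 2.5 h RT; ex 405, em 460/530 ratio → %activity, AC50.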
Experiment [2] deals with Cytochrome P450 1A2 (Homo sapiens) (UniProt P05177). Put plainly: p450-cyp1a2 (AID 410; calls by dose curve; also: potency is read from the fitted curve at half-maximal effect;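 as to activity change, negative = inhibition: -100% = full effect of reference inhibitor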). The method in brief: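 Luminescent readout of luciferin formed from Luciferin-ME by human CYP1A2; data normalized against complete inhibition by 57 uM furafylline. Enzyme 20nM, substrate 100uM at Km, 100mM KPO4 buffer, 60 min reaction at room temperature.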
Sequence of Cytochrome P450 1A2 (Homo sapiens) (P05177 whole entry, looked up): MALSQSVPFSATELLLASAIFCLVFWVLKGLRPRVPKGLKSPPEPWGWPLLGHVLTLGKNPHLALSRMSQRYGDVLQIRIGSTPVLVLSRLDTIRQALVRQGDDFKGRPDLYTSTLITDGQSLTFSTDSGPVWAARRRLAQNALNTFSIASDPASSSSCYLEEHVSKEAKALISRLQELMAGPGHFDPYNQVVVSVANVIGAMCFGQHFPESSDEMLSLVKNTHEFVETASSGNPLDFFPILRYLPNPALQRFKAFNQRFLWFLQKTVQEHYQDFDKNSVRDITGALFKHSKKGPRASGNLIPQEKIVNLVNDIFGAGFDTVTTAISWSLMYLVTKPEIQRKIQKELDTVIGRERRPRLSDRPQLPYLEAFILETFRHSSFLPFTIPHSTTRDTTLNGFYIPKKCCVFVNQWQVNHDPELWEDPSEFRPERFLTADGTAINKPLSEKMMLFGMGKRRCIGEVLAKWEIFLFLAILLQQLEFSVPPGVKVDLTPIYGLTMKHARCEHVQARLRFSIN
Experiment [3] is described as follows: NFAT Signaling Pathway (AID 444).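 Also: carbachol stimulus at about its EC50 of 1 µM final; % is scaled to controls: 0 for no effect and ±100 for the full control effect.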 Conditions: Jurkat NFAT-bla M1, carbachol, beta-lactamase ratio, 5 h; at 17.2 µM (top of the series) unless noted. A digest of the protocol: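 Read-out: CCF4 FRET ratio (460 nm/530 nm) after 1 h RT dye loading, used for %activity and AC50 from titration series. Cells: Jurkat NFAT-β-lactamase/M1 line, treated with compound plus 1 uM carbachol for 5 h, 37 °C.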

A short description of experiment [4]: Stat Signaling Pathway (AID 446).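 Also: ME-180 cervical cancer cells given 40 pM IL-6 alongside compound; SIE-controlled beta-lactamase reporter measured as 460/530 nm FRET emission ratio; % is scaled to controls: 0 for no effect and ±100 for the full control effect.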 A digest of the protocol: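 Screening format detects activators and inhibitors alike: ME-180 SIE-bla cells stimulated at 40 pM IL-6 for 5 hrs with compound, then dual-emission beta-lactamase read at 405 nm excitation.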
Experiment [5] addresses Glucocorticoid receptor (Homo sapiens) (UniProt P04150). Put plainly: GR-GFP Redistribution (AID 450;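 active = compounds whose dose series gives a full or clear partial fitted curve of increased nuclear translocation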; also: potency is read from the fitted curve at half-maximal effect). Conditions: U2OS GR-GFP nuclear translocation, laser cytometry, 2 h.
Experiment [6] addresses Mitogen-activated protein kinase 10 (Mus musculus) (UniProt Q61831). Put plainly: JNK3 AlphaScreen Assay (AID 530).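 Also: kinase came from lysate of stimulated human HepG2 cells; signal reports phosphorylation of biotinylated GST-cJun 1-79 at Ser73 with 10 µM ATP; % is scaled to controls: 0 for no effect and ±100 for the full control effect.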 A digest of the protocol: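 Compound titrations were preincubated 15 minutes at room temperature with substrate, antibody and pre-activated JNK3-containing HepG2 lysate. Reactions were started with 10 uM ATP and stopped with EDTA-containing bead buffer for AlphaScreen detection.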
Background: In Alpha technology, singlet oxygen from a donor bead excites a nearby acceptor bead.

Experiment [7] addresses 3',5'-cyclic-AMP phosphodiesterase 4B (Homo sapiens) (UniProt Q07343). Put plainly: qHTS Assay for Inhibitors of PDE-IV (AID 607; active = well fitted activation curve with a large enough effect in the main read-out, with a control signal flat, not every such curve was filed as active; also: % of control where 0% means no effect). The method in brief:
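The readout is membrane depolarisation from a cAMP-sensing CNG channel, detected with a potential dye at ex 535/em 590. Cells were HEK293-derived (endogenous PDE-IV) at 1000 cells/well, titrated up to 22.9 uM final.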
In general terms: In qHTS, concentration-response curves come from the screen itself.

The nature of experiment [8]: qHTS Assay for Lipid Storage Modulators (AID 1519; calls by dose curve). The following applies: Drosophila S3 cells, BODIPY lipid droplet/cell ratio, laser cytometry, cells loaded with oleic acid. A digest of the protocol:
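Cells seeded at 5,000 per well were treated with compounds over a concentration series and loaded with oleic acid (400 uM, as added). Lipid droplet fluorescence (488 nm excitation, 500-530 nm channel) was read by laser-scanning cytometry and normalized to 20 uM Triacsin C.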

Experiment [9] addresses ATP-dependent 6-phosphofructokinase (Trypanosoma brucei brucei) (UniProt O15648). Put plainly: qHTS Assay to Find Inhibitors of T. brucei phosphofructokinase: hit validation (AID 492961; active = well fitted curve in the direction sought with a large enough effect; an effect the other way counts as inactive or inconclusive). A digest of the protocol: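 In this biochemical qHTS validation, titrated compounds were tested against 1.25 nM PFK with 0.1 mM ATP and 0.5 mM F6P. Percent activity came from controls lacking or containing enzyme.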

For experiment [10], the target named is Luciferin 4-monooxygenase (Photinus pyralis) (UniProt P08659). The experiment in a line: Biochemical firefly luciferase enzyme assay for NPC (AID 624030; active = well fitted curve in the direction sought with a large enough effect; an effect the other way counts as inactive or inconclusive;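 also: purified P. pyralis luciferase at 10 nM with luciferin and ATP substrate; 0% = DMSO and -100% = full luciferase inhibition by PTC124 control; nearly all actives have a fitted effect of over 70% in size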). The method in brief:
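Direct inhibition of firefly luciferase enzyme (10 nM final, 50 mM Tris Acetate) assessed by luminescence within 5 minutes. Percent activity scaled between DMSO and PTC124 positive control, with concentration-effect curves classified by fit quality and response.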

Experiment [11] is described as follows: qHTS profiling for inhibitors of Plasmodium falciparum proliferation (AID 504749; active = well fitted curve in the direction sought with a large enough effect; an effect the other way counts as inactive or inconclusive;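 also: 0% = DMSO vehicle and full inhibition = artemisinin control; nearly all actives have a fitted effect of over 60% in size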). Conditions: P. falciparum in erythrocytes, SYBR Green DNA, 72 h, at 12.8 µM (top of the series). The method in brief:
(§1)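 Infected RBCs, 0.3% parasitemia/2.5% Hct final; cpd 72 h, 37 C, 5% CO2; lysis buffer with saponin/triton/SYBR Green I, o/n RT dark; FI 485/535; norm. to artemisinin (0.29 uM) and DMSO.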

The subject of experiment [12] is 3D7. The experiment is described as above. Conditions: P. falciparum in erythrocytes, SYBR Green DNA, 72 h; series mostly up to 12.8 µM. The method in brief: as §1
For experiment [13], the system named is C2A. The description is as above. The following applies: P. falciparum in erythrocytes, SYBR Green DNA, 72 h; series mostly up to 12.8 µM. The method in brief: as §1
The test system of experiment [14] is CP217. The description is as above. Conditions: P. falciparum in erythrocytes, SYBR Green DNA, 72 h; series mostly up to 12.8 µM. A digest of the protocol:
as §1

The subject of experiment [15] is CP250. Described as above. The following applies: P. falciparum in erythrocytes, SYBR Green DNA, 72 h; series mostly up to 12.8 µM. A digest of the protocol: as §1
The test system of experiment [16] is FAB9. Described as above. Conditions: P. falciparum in erythrocytes, SYBR Green DNA, 72 h; series mostly up to 12.8 µM. The method in brief:
as §1

In experiment [17] the test system is JCK. Described as above. The following applies: P. falciparum in erythrocytes, SYBR Green DNA, 72 h; series mostly up to 12.8 µM. The method in brief:
as §1

For experiment [18], the system named is PC49. The experiment is described as above. The following applies: P. falciparum in erythrocytes, SYBR Green DNA, 72 h; series mostly up to 12.8 µM. The method in brief: as §1
Experiment [19] addresses Ubiquitin carboxyl-terminal hydrolase 1 (Homo sapiens) (UniProt O94782). The experiment in a line: Inhibitors of USP1/UAF1: Pilot qHTS (AID 504865; active = well fitted curve in the direction sought with a large enough effect; an effect the other way counts as inactive or inconclusive;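 also: rhodamine fluorescence freed from ubiquitin-rhodamine substrate followed over time; top concentration of the series differs between compounds; % is scaled to controls: 0 for no effect and ±100 for the full control effect; nearly all actives have a fitted effect of over 35% in size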). A digest of the protocol:
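Enzyme-free wells gave the negative control, while test wells held 1nM USP1/UAF1 preincubated with compound for 15 min at room temperature. Ub-Rho at 150nM final started the reaction, and fluorescence at 480/540 nm was recorded kinetically.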

In experiment [20] the target is Glucocorticoid receptor (Homo sapiens) (UniProt P04150). Put plainly: GR-EFC Redistribution (AID 451; calls by dose curve; also: potency is read from the fitted curve at half-maximal effect). Conditions: CHO-K1 GR-EFC translocation, beta-gal luminescence, 2 h. A digest of the protocol:
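Translocation of GR-ED fusion to nuclear EA restores b-gal, read by luminescence after 1 h room-temperature detection. Engineered CHO-K1 biosensor cells, 1,000/well, exposed 2 h at 37 C to titrations up to 46 uM final.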

The mark [21] stands for this setting: measured here: cell count channel max response.
Setting [22] is: measured here: lipid channel max response.

Results filed as inconclusive are left out. The source made the active and inactive calls. Unless noted, calls follow the shape of the dose curve; as a rule, active = well fitted curve in either direction with a large enough effect (not every such curve was filed as active); inconclusive = small, poorly fitted or top-dose-only effect, or another doubt; inactive = flat fitted curve, though single readings scatter. Bounds are passed on as bounds.

Sequence of Ubiquitin carboxyl-terminal hydrolase 1 (Homo sapiens) (O94782 whole entry, looked up): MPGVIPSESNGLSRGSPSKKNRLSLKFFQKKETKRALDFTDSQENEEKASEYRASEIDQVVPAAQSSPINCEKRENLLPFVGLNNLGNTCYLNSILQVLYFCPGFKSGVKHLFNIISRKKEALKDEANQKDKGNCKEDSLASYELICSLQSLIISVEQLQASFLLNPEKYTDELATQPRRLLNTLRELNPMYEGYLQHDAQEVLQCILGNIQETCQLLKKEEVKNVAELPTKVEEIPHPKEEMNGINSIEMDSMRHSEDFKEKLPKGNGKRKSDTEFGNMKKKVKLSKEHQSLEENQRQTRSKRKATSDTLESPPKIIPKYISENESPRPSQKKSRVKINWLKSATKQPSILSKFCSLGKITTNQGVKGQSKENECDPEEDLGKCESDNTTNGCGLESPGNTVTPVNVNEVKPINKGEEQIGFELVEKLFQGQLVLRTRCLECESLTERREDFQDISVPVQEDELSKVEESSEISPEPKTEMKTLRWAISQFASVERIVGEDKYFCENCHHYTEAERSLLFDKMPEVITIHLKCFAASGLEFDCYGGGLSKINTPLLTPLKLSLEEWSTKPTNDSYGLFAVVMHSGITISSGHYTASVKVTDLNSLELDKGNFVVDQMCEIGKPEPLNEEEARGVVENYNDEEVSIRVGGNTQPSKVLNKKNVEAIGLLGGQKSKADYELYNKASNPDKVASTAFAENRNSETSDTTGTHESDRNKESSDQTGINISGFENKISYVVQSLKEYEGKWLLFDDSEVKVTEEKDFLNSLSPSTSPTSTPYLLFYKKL
Sequence of Glucocorticoid receptor (Homo sapiens) (P04150 whole entry, looked up, the tested form may be a part): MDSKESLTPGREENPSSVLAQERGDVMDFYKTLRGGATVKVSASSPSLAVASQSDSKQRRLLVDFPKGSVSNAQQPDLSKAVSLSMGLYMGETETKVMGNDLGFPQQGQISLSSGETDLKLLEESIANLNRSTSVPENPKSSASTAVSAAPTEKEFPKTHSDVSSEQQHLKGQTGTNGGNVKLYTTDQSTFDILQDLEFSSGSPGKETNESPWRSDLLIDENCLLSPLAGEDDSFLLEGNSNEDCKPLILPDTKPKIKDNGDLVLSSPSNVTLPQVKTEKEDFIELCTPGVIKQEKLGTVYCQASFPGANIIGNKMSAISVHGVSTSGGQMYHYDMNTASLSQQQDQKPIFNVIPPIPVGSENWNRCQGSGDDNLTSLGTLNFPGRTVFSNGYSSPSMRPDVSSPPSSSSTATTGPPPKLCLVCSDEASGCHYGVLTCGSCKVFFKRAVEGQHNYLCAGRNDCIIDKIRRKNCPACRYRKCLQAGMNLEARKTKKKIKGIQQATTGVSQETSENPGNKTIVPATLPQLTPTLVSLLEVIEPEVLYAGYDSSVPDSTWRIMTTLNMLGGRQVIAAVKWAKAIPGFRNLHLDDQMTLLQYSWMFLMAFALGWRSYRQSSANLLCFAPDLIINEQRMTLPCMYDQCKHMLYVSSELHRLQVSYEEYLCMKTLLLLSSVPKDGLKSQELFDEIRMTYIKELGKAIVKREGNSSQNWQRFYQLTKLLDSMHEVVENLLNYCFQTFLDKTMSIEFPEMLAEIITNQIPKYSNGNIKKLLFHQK
Sequence of 3',5'-cyclic-AMP phosphodiesterase 4B (Homo sapiens) (Q07343 whole entry, looked up): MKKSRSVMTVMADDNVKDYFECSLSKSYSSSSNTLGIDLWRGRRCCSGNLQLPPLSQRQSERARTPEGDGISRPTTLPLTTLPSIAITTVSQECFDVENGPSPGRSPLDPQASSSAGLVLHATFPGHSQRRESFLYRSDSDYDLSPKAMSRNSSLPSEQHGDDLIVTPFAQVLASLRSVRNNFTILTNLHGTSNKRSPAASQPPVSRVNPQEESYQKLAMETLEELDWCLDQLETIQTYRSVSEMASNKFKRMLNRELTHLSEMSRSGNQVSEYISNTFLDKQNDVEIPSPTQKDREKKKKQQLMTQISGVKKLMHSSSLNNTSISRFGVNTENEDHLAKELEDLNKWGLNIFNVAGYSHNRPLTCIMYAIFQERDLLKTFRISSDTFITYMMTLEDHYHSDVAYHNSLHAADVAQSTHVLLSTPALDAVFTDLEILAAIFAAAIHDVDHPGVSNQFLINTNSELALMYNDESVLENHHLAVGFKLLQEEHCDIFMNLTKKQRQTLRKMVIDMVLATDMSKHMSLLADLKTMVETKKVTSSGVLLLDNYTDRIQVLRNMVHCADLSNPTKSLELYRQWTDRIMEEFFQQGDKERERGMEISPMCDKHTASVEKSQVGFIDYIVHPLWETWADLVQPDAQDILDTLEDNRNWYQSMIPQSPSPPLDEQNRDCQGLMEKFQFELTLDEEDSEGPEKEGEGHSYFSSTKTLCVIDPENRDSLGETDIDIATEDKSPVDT
Sequence of Luciferin 4-monooxygenase (Photinus pyralis) (P08659 whole entry, looked up): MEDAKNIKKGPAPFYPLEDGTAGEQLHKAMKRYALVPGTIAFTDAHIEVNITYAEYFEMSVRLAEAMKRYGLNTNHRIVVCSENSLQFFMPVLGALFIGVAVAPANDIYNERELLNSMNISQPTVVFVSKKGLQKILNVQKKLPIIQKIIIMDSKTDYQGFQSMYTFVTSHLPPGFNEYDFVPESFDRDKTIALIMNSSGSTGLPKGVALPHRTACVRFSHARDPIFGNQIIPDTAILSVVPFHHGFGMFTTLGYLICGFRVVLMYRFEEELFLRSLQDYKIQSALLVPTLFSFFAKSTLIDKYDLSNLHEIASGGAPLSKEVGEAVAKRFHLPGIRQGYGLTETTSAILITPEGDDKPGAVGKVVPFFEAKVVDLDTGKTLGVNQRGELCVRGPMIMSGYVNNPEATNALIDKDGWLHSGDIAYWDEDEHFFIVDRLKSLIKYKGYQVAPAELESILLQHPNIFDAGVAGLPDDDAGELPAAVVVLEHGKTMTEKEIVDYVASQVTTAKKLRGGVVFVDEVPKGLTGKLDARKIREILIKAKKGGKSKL
Sequence of ATP-dependent 6-phosphofructokinase (Trypanosoma brucei brucei) (O15648 whole entry, looked up): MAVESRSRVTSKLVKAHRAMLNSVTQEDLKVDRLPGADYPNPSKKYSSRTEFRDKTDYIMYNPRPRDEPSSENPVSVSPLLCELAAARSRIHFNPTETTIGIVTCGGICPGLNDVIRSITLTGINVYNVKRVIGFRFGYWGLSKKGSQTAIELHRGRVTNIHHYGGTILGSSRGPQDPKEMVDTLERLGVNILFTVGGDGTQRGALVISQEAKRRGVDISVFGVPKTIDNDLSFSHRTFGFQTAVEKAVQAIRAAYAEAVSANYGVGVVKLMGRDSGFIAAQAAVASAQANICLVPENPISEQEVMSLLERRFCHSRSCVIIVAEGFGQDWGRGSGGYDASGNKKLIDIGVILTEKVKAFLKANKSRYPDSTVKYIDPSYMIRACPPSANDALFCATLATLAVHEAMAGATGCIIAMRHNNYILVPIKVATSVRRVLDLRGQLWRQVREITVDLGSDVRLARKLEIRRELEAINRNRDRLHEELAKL

Take `C=CCN1C(=CCO)[C@H]2C[C@H]3[C@@H]1CC[C@@]31c3ccccc3N3C=C4[C@@H]5N(/C=C/2[C@H]31)c1ccccc1[C@]51CC[C@H]2[C@H]1C[C@@H]4/C(=C/CO)N2CC=C`: the result in experiment [1], in [4], in experiment [7] and in [9] was inactive. Further, the Potency entry in experiment [2], in experiment [6], in [10], in experiment [12], in [13] and in experiment [14] was “inactive” throughout. The Potency result in [15], in experiment [16], in [17] and in experiment [18] was “inactive” in each case. In addition, the activity change, negative = inhibition in experiment [3] was -23.2% (inactive); in [8] (at 25.7 µM (top of the series)), 0.271% (inactive). The Potency in experiment [5] was > 20.6 µM (inactive). Besides, the figures for the max response in experiment [8] (setting [21]) and in experiment [8] (setting [22]) were -16.1% and -15.8%, respectively. Besides, the activity, negative = inhibition in experiment [11] (parasite line A) is 1.83% (inactive); in experiment [11] (parasite line B), 0.223% (inactive).
As for `CN(C)c1ccc(-c2nccc(NCc3ccccc3)n2)cc1`, the compound was called inactive in experiment [1] and in experiment [4]. Further, the Potency in experiment [2] was 1.26 µM (active); in [5] it was > 46 µM (inactive). In addition, the values for the activity change, negative = inhibition in experiment [3] and in [8] (at 57.5 µM (top of the series)) were -14.3% [at 7.69 µM] (inactive) and 2.02% (inactive), respectively. In addition, the Potency entry in [6] and in experiment [19] was “inactive” each time. For the same compound, the max response in experiment [8] (setting [21]) is -4.09%; in [8] (setting [22]) it was -1.11%.
For `NCC[C@H](O)C(=O)N[C@H]1C[C@@H](N)[C@@H](O[C@H]2O[C@@H](CN)[C@@H](O)[C@@H](O)[C@@H]2O)[C@@H](O)[C@@H]1O[C@H]1O[C@@H](CO)[C@@H](O)[C@@H](N)[C@@H]1O`, the compound was classed as inactive in experiment [1], in experiment [4] and in experiment [7]. In addition, in experiment [2], the Potency entry was “inactive”. The activity change, negative = inhibition in experiment [3] was -4.44% (inactive); in experiment [8] (at 25.7 µM (top of the series)) it was -0.738% (inactive). Moreover, the Potency in [5] and in experiment [20] was > 20.6 µM (inactive) each time. The max response is 11.5% in experiment [8] (setting [21]) and 11.3% in [8] (setting [22]).
Consider `COc1ccc2nccc(C(=O)O)c2c1`, for which the outcome in experiment [1], in experiment [4] and in experiment [7] was inactive. The Potency entry in experiment [2] and in experiment [6] was “inactive” throughout. Also, the activity change, negative = inhibition in experiment [3] is -15.8% (inactive); in experiment [8] (at 25.7 µM (top of the series)), 2.98% (inactive). For the same compound, in experiment [5], the Potency is > 20.6 µM (inactive). Also, the figures for the max response in [8] (setting [21]) and in experiment [8] (setting [22]) were -10.5% and -9.32%, respectively.
As for `C[C@@H]1O[C@H](O[C@@H]2[C@@H](Oc3cc(O)c4c(c3)O[C@H](c3ccc(O)cc3)CC4=O)O[C@@H](CO)[C@@H](O)[C@H]2O)[C@@H](O)[C@H](O)[C@@H]1O`, the outcome in experiment [1], in [4] and in [7] was inactive. For the same compound, the Potency result in [2], in experiment [6] and in experiment [19] was “inactive” each time. For the same compound, the values for the activity change, negative = inhibition in [3] and in [8] (at 25.7 µM (top of the series)) were -5.97% (inactive) and -1.64% (inactive), respectively. Moreover, the Potency in [5] was > 20.6 µM (inactive). Moreover, the max response in experiment [8] (setting [21]) is -4.7%; in experiment [8] (setting [22]), -6.11%.
Turning to `CNc1ncnc2c1ncn2[C@@H]1O[C@H](CO)[C@@H](O)[C@@H]1O`, the outcome in experiment [1], in experiment [4] and in experiment [7] was inactive. Moreover, the Potency result in [2], in experiment [6] and in experiment [19] was “inactive” in each case. In addition, the activity change, negative = inhibition in experiment [3] was -5.4% (inactive); in experiment [8] (at 25.7 µM (top of the series)) it was -4.48% (inactive). Moreover, the Potency in experiment [20] is > 20.6 µM (inactive). Moreover, the values for the max response in experiment [8] (setting [21]) and in experiment [8] (setting [22]) were -18.6% and -24.1%, respectively.

The values above are taken from PubChem BioAssay (NCATS).
